Here are results for six compounds from PubChem BioAssay.

One assay deals with Albumin (Bos taurus) (UniProt P02769). Nature of the assay: bovine serum albumin binders on microarray, profiling panel, artefact control for SMM control protein annotation, biochemical, small-molecule microarray, Alexa647 label, 635/667 nm fluorescence (AID 1118).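 Also: score merges 667 nm emission intensity and signal-to-noise per printed compound spot.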 To be noted: BSA-A647 binding, fluorescence 635 nm, higher = more signal.
Albumin (Bos taurus), sequence (P02769 whole entry, looked up): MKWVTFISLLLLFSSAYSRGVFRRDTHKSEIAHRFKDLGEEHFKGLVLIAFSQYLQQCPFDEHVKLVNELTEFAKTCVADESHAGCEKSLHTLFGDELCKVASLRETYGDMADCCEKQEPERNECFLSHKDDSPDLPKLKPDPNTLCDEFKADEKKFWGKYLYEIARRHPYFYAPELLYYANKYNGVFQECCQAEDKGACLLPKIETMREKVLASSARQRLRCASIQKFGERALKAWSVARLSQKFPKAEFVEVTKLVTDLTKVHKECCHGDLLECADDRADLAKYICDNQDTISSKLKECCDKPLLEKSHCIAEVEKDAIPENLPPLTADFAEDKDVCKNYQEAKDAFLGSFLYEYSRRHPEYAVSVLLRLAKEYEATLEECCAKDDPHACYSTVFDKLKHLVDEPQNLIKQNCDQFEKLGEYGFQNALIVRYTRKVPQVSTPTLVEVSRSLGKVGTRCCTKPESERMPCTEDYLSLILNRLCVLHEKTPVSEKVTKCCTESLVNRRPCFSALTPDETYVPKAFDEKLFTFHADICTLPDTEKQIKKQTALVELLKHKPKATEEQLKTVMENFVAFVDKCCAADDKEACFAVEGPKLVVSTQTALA
The nature of assay [1]: small-molecule microarray binders of probe aXIP, primary screen, biochemical, NeuroSMM set, 635/667 nm fluorescence (AID 1119).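 Also: probe is the protein aXip251-270 applied at 1 µg/mL to compound-printed slides; binding of probe to printed compounds measured as 667 nm fluorescence plus signal to noise.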 To be noted: higher = more signal, called active from +8 up or from −8 down.
A short description of assay [2]: small-molecule binders of probe aNOTCH3, primary screen, biochemical, small-molecule microarray, 635/667 nm fluorescence (AID 1120).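 Also: probe is a biotin-tagged antibody raised against NOTCH3 rather than NOTCH3 protein; score merges spot fluorescence near 667 nm with spot signal to noise.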 The conditions noted are these: higher = more signal.
A short description of assay [3]: small-molecule binders of probe aNOTCH2, primary screen, biochemical, small-molecule microarray, 635/667 nm fluorescence (AID 1121).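 Also: score merges feature fluorescence read at 667 nm with its signal to noise.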 The conditions noted are these: higher = more signal.
Assay [4] addresses Carbonic anhydrase 2 (Homo sapiens) (UniProt P00918). Nature of the assay: CAII small-molecule binders, profiling panel, biochemical, small-molecule microarray, Alexa647-labelled CAII (AID 1122). To be noted: CAII-A647 binding fluorescence, higher = more signal.
Assay [5] is described as follows: COS7 lysate on small-molecule microarray, probe aHis, 635 nm (AID 1123).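 Also: z-score combines 667nm fluorescence intensity with signal-to-noise per printed compound spot.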 To be noted: COS7 cell lysate, fluorescence, higher = more signal.
Assay [6] in a line: compound binding in COS7 lysate, probe aLAP1, primary screen, cell lysate, small-molecule microarray (AID 1124).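 Also: lysate comes from COS7 cells expressing LAP1 and is applied at 0.3 µg/mL; score merges spot fluorescence near 667 nm with signal-to-noise over triplicate slides.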 The conditions noted are these: probe aLAP1, fluorescence, higher = more signal.
In a further assay the test system is Sam68 (KHDRBS1). Nature of the assay: Sam68 small-molecule binders, primary screen, biochemical, small-molecule microarray, 635 nm fluorescence (AID 1125).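 Also: score merges 667 nm channel intensity with signal to noise over triplicate slides.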 To be noted: small-molecule microarray binding, higher = more signal.
Assay [7] concerns Chordin-like protein 2 (CHRDL2). Nature of the assay: CHRDL2 small-molecule binders, primary screen, biochemical, small-molecule microarray, 635 nm fluorescence (AID 1126).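 Also: printed compound slides probed with Chrdl2 protein at 4 µg/mL for 1 h at 4 C; score merges 667 nm emission intensity with signal to noise over three replicate slides.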 To be noted: small-molecule microarray binding, fluorescence 635 nm; higher = more signal.
Assay [8] concerns the target Concanavalin-A (Canavalia ensiformis) (UniProt P02866). The experiment in a line: ConA small-molecule binders, primary screen, artefact control for SMM control protein annotation, biochemical, small-molecule microarray, Alexa647 label, 635 nm (AID 1127).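 Also: z combines 667 nm emission intensity with signal-to-noise across three replicate slides.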 The conditions noted are these: ConA-A647 binding fluorescence, higher = more signal.
Assay [9] is described as follows: anti-His antibody binders, primary screen, artefact control for SMM control protein annotation, biochemical, small-molecule microarray, 635 nm fluorescence (AID 1128).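 Also: score merges feature fluorescence with signal-to-noise for each printed compound spot.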 To be noted: anti-His Alexa647 antibody binding, higher = more signal.
Assay [10] deals with Human papillomavirus type 1a E7 protein (residues 1-88). Nature of the assay: HPV1a E7 small-molecule binders, primary screen, biochemical, small-molecule microarray, residues 1-88, 635 nm (AID 1129). To be noted: small-molecule microarray binding, fluorescence 635 nm; higher = more signal.
In assay [11] the target is Focal adhesion kinase 1 (Homo sapiens) (UniProt Q05397). The experiment in a line: small-molecule microarray binders of FAK, primary screen, biochemical, 635/667 nm fluorescence, BSA, DTT (AID 1130).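 Also: composite of spot emission at 667 nm and signal to noise over triplicate slides.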 The conditions noted are these: PTK2 binding, 635 nm fluorescence, higher = more signal.
Focal adhesion kinase 1 (Homo sapiens), sequence (Q05397 whole entry, looked up): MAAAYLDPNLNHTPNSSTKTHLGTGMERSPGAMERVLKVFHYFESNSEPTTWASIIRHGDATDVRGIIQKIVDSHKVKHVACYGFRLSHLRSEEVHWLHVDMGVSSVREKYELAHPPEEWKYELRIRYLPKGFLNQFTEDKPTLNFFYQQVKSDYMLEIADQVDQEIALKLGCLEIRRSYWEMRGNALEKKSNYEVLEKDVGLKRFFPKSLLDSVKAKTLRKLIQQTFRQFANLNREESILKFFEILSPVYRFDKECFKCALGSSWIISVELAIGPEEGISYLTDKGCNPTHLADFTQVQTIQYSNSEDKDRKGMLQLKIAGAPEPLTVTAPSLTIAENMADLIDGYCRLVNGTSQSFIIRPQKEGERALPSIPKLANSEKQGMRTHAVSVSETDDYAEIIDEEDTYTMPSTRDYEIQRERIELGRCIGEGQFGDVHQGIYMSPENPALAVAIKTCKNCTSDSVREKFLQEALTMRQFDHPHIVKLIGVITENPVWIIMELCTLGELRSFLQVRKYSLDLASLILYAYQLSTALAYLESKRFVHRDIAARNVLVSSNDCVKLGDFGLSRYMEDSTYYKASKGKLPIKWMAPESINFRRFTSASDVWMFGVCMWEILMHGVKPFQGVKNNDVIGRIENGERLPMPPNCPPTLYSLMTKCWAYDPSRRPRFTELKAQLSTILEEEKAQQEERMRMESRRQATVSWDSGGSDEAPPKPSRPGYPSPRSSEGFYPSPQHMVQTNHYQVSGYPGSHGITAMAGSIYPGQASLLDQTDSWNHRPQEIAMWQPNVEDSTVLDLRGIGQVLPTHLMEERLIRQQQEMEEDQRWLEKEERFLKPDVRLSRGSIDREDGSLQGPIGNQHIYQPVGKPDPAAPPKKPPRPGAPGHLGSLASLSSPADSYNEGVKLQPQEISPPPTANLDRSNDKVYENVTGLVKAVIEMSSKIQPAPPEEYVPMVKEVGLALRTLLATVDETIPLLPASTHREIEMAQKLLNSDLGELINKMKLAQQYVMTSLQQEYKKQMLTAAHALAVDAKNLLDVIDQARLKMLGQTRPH
The subject of assay [12] is Fibrinogen (Alexa647-labelled). Nature of the assay: fibrinogen binders on compound microarrays, profiling panel, artefact control for SMM control-protein annotation, biochemical, small-molecule microarray, 635/667 nm fluorescence (AID 1131).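 Also: z-score merges 667 nm fluorescence with per-spot signal-to-noise over triplicate slides.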 To be noted: fibrinogen-A647 binding fluorescence, higher = more signal.
Assay [13] deals with Follistatin (Homo sapiens) (UniProt P19883). Nature of the assay: follistatin binders on small-molecule microarrays, primary screen, biochemical, small-molecule microarray, 635/667 nm fluorescence (AID 1132). The conditions noted are these: FST binding, 635 nm fluorescence, higher = more signal.
Follistatin (Homo sapiens), sequence (P19883 whole entry, looked up): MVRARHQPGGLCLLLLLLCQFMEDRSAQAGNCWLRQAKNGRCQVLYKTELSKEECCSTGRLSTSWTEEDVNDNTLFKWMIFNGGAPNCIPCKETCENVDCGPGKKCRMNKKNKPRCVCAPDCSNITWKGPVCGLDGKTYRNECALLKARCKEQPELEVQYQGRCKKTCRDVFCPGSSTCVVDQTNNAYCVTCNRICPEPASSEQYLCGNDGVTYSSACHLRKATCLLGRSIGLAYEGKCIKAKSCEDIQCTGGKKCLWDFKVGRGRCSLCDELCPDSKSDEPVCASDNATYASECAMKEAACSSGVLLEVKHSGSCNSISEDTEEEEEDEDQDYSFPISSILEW
Assay [14] addresses Fibroblast growth factor 2 (Homo sapiens) (UniProt P09038). The experiment in a line: FGF2 binders on small-molecule microarrays, primary screen, biochemical, small-molecule microarray, 635/667 nm fluorescence (AID 1133). The conditions noted are these: small-molecule microarray binding, FGF2, fluorescence 635/667; higher = more signal.
A short description of assay [15]: mitochondrial membrane potential change in A549 cells, profiling panel, cell-based, JC-1 fluorescence, basal, 24 h, 100 nL (AID 1138).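 Also: A549 lung adenocarcinoma cells under basal conditions with no added stimulus; test concentration not given here.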 To be noted: higher = more signal.
A further assay deals with Lefty1. Nature of the assay: Lefty1 binders on small-molecule microarrays, primary screen, biochemical, small-molecule microarray, 635/667 nm fluorescence (AID 1139). To be noted: small-molecule microarray binding, fluorescence 635/667; higher = more signal.
The subject of assay [16] is wheat germ agglutinin (Triticum aestivum), Alexa647-labelled. Nature of the assay: wheat germ agglutinin binders on compound microarrays, profiling panel, artefact control for SMM control-protein annotation, biochemical, small-molecule microarray, 635/667 nm fluorescence (AID 1140).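 Also: score merges 667 nm feature emission with signal to noise over triplicate slides.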 To be noted: WGA-A647 binding, 635 nm fluorescence, higher = more signal.
Assay [17] deals with Luciferin 4-monooxygenase (Photinus pyralis) (UniProt P08659). The experiment in a line: firefly luciferase enzyme inhibitors, primary screen, biochemical, luminescence, purified enzyme, 2006 set (AID 1141).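 Also: cell-free assay with purified firefly luciferase at 100 ng per well in PBS; test concentration not given here.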 To be noted: SteadyGlo luminescence, 30 min, higher = more signal, called active from +8 up or from −8 down.
Luciferin 4-monooxygenase (Photinus pyralis), sequence (P08659 whole entry, looked up): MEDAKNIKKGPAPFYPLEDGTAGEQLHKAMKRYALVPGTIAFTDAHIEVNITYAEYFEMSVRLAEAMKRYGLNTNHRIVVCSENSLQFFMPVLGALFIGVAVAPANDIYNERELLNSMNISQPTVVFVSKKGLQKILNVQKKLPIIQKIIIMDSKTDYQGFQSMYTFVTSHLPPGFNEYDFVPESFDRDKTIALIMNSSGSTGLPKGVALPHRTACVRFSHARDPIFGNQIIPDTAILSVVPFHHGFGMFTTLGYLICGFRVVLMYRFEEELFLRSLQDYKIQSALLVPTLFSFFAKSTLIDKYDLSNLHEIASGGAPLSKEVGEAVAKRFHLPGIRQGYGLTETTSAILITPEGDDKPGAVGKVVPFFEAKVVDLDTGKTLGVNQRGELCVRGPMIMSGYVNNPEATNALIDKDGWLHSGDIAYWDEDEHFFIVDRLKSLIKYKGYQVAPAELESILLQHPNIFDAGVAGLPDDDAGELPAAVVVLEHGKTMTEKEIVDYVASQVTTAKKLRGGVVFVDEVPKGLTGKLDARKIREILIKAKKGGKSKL

SMILES strings stand for the structures. Active and inactive are the calls of the source.

Concanavalin-A (Canavalia ensiformis), sequence (P02866 whole entry, looked up): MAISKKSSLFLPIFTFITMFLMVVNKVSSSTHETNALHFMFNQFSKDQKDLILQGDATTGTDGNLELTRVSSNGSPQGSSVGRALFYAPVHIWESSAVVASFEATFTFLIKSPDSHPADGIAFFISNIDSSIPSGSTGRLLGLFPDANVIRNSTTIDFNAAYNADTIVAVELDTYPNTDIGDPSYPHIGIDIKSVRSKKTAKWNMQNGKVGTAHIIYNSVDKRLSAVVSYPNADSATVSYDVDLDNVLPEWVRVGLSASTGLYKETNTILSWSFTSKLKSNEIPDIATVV
Fibroblast growth factor 2 (Homo sapiens), sequence (P09038 whole entry, looked up): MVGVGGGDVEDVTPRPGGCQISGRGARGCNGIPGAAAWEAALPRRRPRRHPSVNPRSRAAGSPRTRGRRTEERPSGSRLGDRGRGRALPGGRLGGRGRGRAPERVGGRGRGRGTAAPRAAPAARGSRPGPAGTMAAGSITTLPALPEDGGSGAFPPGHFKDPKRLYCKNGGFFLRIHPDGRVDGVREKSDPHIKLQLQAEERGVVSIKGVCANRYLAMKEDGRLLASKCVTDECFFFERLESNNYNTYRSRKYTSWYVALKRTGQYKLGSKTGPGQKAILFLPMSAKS

In the case of `O=C(CS)NCCCCCNC(=O)[C@@H]1C[C@@H]2C(=O)N[C@@H](Cc3ccccc3)C(=O)N2[C@@H]1c1ccc(O)cc1`, the composite z-score was -0.814 in the assay with Albumin (Bos taurus); -0.0647 in [2]; -0.0756 in assay [3]; 0.674 in assay [4]; 1.37 in [5]; 0.154 in [6]. Further, the composite z-score with Sam68 (KHDRBS1) was 1.3; in assay [7] it was 0.617; in [8] it was 0.874; in [9], 2.33; in assay [10], 1.21; in [11] it was 0.661. Also, the composite z-score in assay [12] was -0.0141; in assay [13], 1.31; in assay [14] it was 1.29; in the assay with Lefty1 it was 0.233; in [16] it was 0.304. In addition, the composite Z-score in [1] was 0.346 (inactive). The figures for the z-score in [15] and in [17] were -0.208 and -3.79 (inactive), respectively.

For the compound `CCc1cccc(NC(=O)O[C@H]2[C@H](OC(=O)Nc3ccc4c(c3)OCO4)[C@@H](OC(=O)Nc3ccc4c(c3)OCO4)[C@@H](OC)O[C@@H]2CO)c1`, the composite z-score with Albumin (Bos taurus) is 0.539; in assay [2], 0.42; in assay [3], -0.0714; in assay [4], 0.645; in assay [5], 2.42; in assay [6], 0.665. Also, the composite z-score in the assay with Sam68 (KHDRBS1) was 1.29; in [7], 0.463; in assay [8] it was 0.638; in assay [9], 0.646; in assay [10], 1.25; in assay [11] it was -0.106. For the same compound, the composite z-score in assay [12] worked out at 0.992; in assay [13], 1.03; in assay [14] it was 0.528; in the assay with Lefty1, 1.36; in assay [16], 0.809. In addition, the composite Z-score in assay [1] was 0.108 (inactive). The z-score in assay [15] is -0.321; in [17], -7.34 (inactive).

For `CC(C)N1CC=CC23O[C@@H]4C=CCCOC(=O)C4[C@H]2C(=O)N(CCCCCCO)[C@@H]3C1=O` (stereo not given in full), the composite z-score is -0.176 with Albumin (Bos taurus); -0.193 in assay [2]; 0.109 in [3]; 0.439 in assay [4]; -0.425 in assay [5]; 0.753 in assay [6]. For the same compound, the composite z-score in the assay with Sam68 (KHDRBS1) is -0.952; in [7] it was -1.71; in [8], -0.428; in [9], -0.112; in [10], -0.807; in assay [11], -0.268. The composite z-score is -1.2 in [12]; -0.851 in [13]; -1.6 in assay [14]; -0.187 in the assay on Lefty1; -1.32 in [16]. Also, the composite Z-score in assay [1] was 0.0157 (inactive). The z-score in assay [15] is 0.526; in [17] it was -0.127 (inactive).

For the compound `C=C(CCCC)C(=O)CC[C@@H](OC(C)=O)c1cccc(OCCO)c1`, the composite z-score in the assay with Albumin (Bos taurus) is -0.528; in assay [2], -0.0933; in assay [3], -0.193; in assay [4], 0.767; in assay [5], -0.022; in [6] it was 0.953. For the same compound, the composite z-score in the assay on Sam68 (KHDRBS1) was -0.106; in assay [7], 0.582; in assay [8], 0.259; in assay [9], 0.936; in assay [10], -0.864; in [11] it was -0.0296. Besides, the composite z-score in assay [12] is -0.75; in assay [13], 1.3; in assay [14], 0.829; in the assay on Lefty1, 0.932; in [16] it was -1.1. Moreover, in [1], the composite Z-score is 0.0491 (inactive). In addition, the z-score was -0.497 in assay [15] and -0.879 (inactive) in assay [17].

As to `CO[C@H]1O[C@H](CO)[C@@H](OC(=O)Nc2ccc(C#N)cc2)[C@H](OC(=O)c2cc3ccccc3[nH]2)[C@H]1OC(=O)c1cc2ccccc2[nH]1`, the composite z-score with Albumin (Bos taurus) was 0.904; in [2], 0.078; in assay [3] it was -0.0211; in assay [4], 0.627; in [5], 2.41; in [6], 1.5. Further, the composite z-score in the assay with Sam68 (KHDRBS1) turned out to be 1.31; in [7] it was 0.451; in assay [8] it was 1.13; in assay [9] it was 2.87; in assay [10], 1.18; in assay [11] it was 0.831. The composite z-score in [12] was 0.787; in [13], 0.491; in [14], 1.33; with Lefty1, 0.421; in assay [16] it was 0.955. The composite Z-score in [1] was 1.79 (inactive). In addition, the z-score in [15] was 0.71; in assay [17], -2.01 (inactive).

On to `O=C1[C@H]2[C@H]3[C@H](O)[C@H](O)CC(=NO[C@@H]4O[C@H](CO)[C@@H](O)[C@H](O)[C@H]4O)[C@H]3CC[C@H]2C(=O)N1Cc1ccc2c(c1)OCO2`, for which the composite z-score with Albumin (Bos taurus) was 0.861; in [2] it was -0.0984; in assay [3], -0.106; in assay [4], 0.173; in [5], 1.42; in [6], 0.0185. The composite z-score in the assay with Sam68 (KHDRBS1) was 0.89; in [7], -0.575; in [8] it was 0.619; in assay [9], 1.01; in [10], -0.186; in [11], 0.0254. In addition, the composite z-score in [12] is 0.762; in [13], -0.164; in assay [14] it was -0.654; in the assay with Lefty1, 0.515; in assay [16], -0.205. Moreover, the composite Z-score in assay [1] was -0.161 (inactive). Further, the z-score is 0.531 in assay [15] and 0.654 (inactive) in assay [17].
